A selection: hits, their analogues and other compounds. The true share with any hit is near 6.8%.
C diff growth: inhibitors of Clostridium difficile growth. Clostridium difficile clinical isolate growth, OD600, 24 h; hits give low values. 86,000 compounds, 0.25% hits. growth activity, negative = inhibition, % at 16 µg/mL (by protocol). AID 1259249;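 active = mean growth activity at or below -80% and every replicate also at or below -80%; inconclusive = mean at or below -80% but some replicate above -80%; inactive = mean growth activity above -80%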;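 also: 0% = DMSO wells and -100% = levofloxacin 16 µg/mL wells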
T cruzi growth-1: blocks T. cruzi growth in NIH3T3 culture. T. cruzi beta-gal in NIH3T3, GalScreen luminescence, 90 h. inhibition, % at 8.34 µM. 77,000 compounds, 5.9% hits. AID 624255;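 active = mean inhibition above about 93%, with at least 55% of replicates each passing it, limit read from the data, passing the limit was not always enough; inconclusive = only one of those two conditions holds; inactive = neither condition holds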
Pf Dd2 growth: inhibitors of Plasmodium falciparum Dd2 growth. P. falciparum Dd2 growth, SYBR Green, 72 h; hits give low values. AID 1159554. 94,000 compounds, 2.3% hits. activity change, % at 10 µM; in the data active = activity change below about -80%; inconclusive = no clear call, values can overlap the other calls
T cruzi growth-2: inhibitors of T. cruzi proliferation; shares compounds with T cruzi growth-1; T. cruzi beta-gal in NIH3T3, GalScreen luminescence, 90 h; inhibition, % at 8.35 µM; 5,600 compounds, 72% hits;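 active = mean replicate inhibition above about 95% and at least 55% of replicates individually reaching it, limit read from the data; inconclusive = only one of the two criteria is met; inactive = neither criterion is met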
T cruzi growth-3: inhibitors of T. cruzi proliferation; inhibition, % at 2.09 µM; shares compounds with T cruzi growth-1; AID 651740; T. cruzi beta-gal in NIH3T3, GalScreen luminescence, 90 h; 5,600 compounds, 21% hits;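 active = mean inhibition above about 95%, with at least 55% of replicates also reaching it, limit read from the data; inconclusive = meets just one of the two conditions; inactive = meets neither condition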;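 also: plate controls were neutral control median for no effect and positive control median for full effect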
NIH3T3 tox: kills mouse NIH/3T3 fibroblasts. NIH/3T3 viability, CellTiter-Glo ATP luminescence, 90 h. 5,600 compounds, 14% hits. cytotoxicity (signal decrease), % at 8.35 µM. shares compounds with T cruzi growth-1;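 active = mean signal decrease across replicates above about 35% based on untreated-well scatter, with enough replicates individually passing, limit read from the data; inconclusive = no rule stated though some were filed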;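 also: 0% = median of neutral control wells and 100% = median of positive control wells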
NIH3T3 tox 2: NIH/3T3 (mouse) viability loss; shares compounds with T cruzi growth-1; NIH/3T3 viability, CellTiter-Glo ATP luminescence, 90 h; inhibition, % at 24.9 µM; 5,600 compounds, 56% hits;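 active = mean loss of cell viability signal at or above a set limit, and enough replicates individually reaching it; inconclusive = meets only the mean limit or only the replicate share; inactive = meets neither condition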;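 also: 0% = median of neutral control wells and 100% = median of positive control wells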
Active calls of the source: *; ? = inconclusive; . = not tested or not shown.

SMILES	C diff growth	T cruzi growth-1	Pf Dd2 growth	T cruzi growth-2	T cruzi growth-3	NIH3T3 tox	NIH3T3 tox 2
O=C(C1CC1)N1CC[C@@H]2[C@H]1c1cc(Br)ccc1N[C@@H]2CO	-1.9	-11.4	60.1	.	.	.	.
C[C@H](CO)N1C[C@H](C)[C@@H](CN(C)S(=O)(=O)c2ccc(F)cc2)Oc2ccc(NS(C)(=O)=O)cc2C1=O	-5.9	64.4	-21.1	.	.	.	.
O=C(NCC[C@@H]1CC[C@H](NS(=O)(=O)c2ccccc2F)[C@@H](CO)O1)c1ccc(F)cc1	.	103.7*	8.6	39.1	-2.4	2.6	1.3
COc1cccc(-c2ccc3c(c2)[C@H]2[C@H](CCN2S(=O)(=O)c2cn(C)cn2)[C@@H](CO)N3)c1	3.3	65.3	-19.6	.	.	.	.
COc1ccc2c3c(n(C)c2c1)[C@H](CO)N(Cc1nccs1)CC31CN(C)C1	5.0	.	22.8	.	.	.	.
C[C@H](CO)N1C[C@H](C)[C@@H](CN(C)Cc2ccc3c(c2)OCO3)OCCCC[C@H](C)Oc2ccc(NC(=O)Nc3ccccc3)cc2C1=O	9.1	38.0	-16.8	.	.	.	.
COc1ccc2c3c(n(C)c2c1)[C@@H](CO)N(S(=O)(=O)c1ccc(C)cc1)CC31CCN(C)CC1	-4.7	.	-58.5	.	.	.	.
C[C@H](CO)N1C[C@H](C)[C@H](CN(C)C(=O)CN(C)C)Oc2cc(C#Cc3ccccc3)ccc2S1(=O)=O	14.1	-18.0	?	.	.	.	.
Cc1ccc(S(=O)(=O)N(C)C[C@@H]2Oc3ccc(NS(C)(=O)=O)cc3C(=O)N([C@@H](C)CO)C[C@H]2C)cc1	-3.4	-32.8	24.8	.	.	.	.
CCCC#Cc1ccc2c(c1)O[C@H](CN(C)C(=O)Nc1ccccc1F)[C@H](C)CN([C@H](C)CO)S2(=O)=O	12.6	.	-60.2	.	.	.	.
C[C@H](NC(=O)[C@@H]1[C@@H](CO)[C@@H]2Cn3c(ccc(C4=CCCC4)c3=O)[C@@H]2N1C)c1ccccc1	6.7	47.6	-1.0	.	.	.	.
CC(C)(O)C#Cc1ccc([C@@H]2[C@@H](CO)N3CCCCN(C(=O)c4cccc(F)c4)C[C@H]23)cc1	1.8	120.1*	16.1	92.6	-3.6	-7.2	18.6
COc1ccc(CN(C)C[C@@H]2OCCCC[C@H](C)Oc3ccc(NC(=O)Nc4ccccc4)cc3C(=O)N([C@H](C)CO)C[C@@H]2C)cc1	3.5	113.8*	-23.0	88.0	109.3*	42.7*	107.3*
CCCN(C)C[C@@H]1OCCCC[C@@H](C)Oc2ccc(NC(=O)Nc3ccc(F)cc3)cc2C(=O)N([C@H](C)CO)C[C@H]1C	10.4	93.4	18.8	.	.	.	.
CN(C)C(=O)c1ccc(-c2ccc([C@@H]3[C@@H](C#N)N(C(=O)C4CCOCC4)[C@H]3CO)cc2)cc1	-11.7	98.2*	25.2	78.1	21.0	-14.9	17.8
C[C@@H]1CCCCO[C@@H](CN(C)C(=O)Nc2ccc(F)cc2)[C@@H](C)CN([C@H](C)CO)C(=O)c2cc(NC(=O)C3CCCCC3)ccc2O1	-2.0	55.8	-48.5	.	.	.	.
C[C@@H]1CCCCO[C@@H](CN(C)C(=O)C2CCCCC2)[C@@H](C)CN([C@H](C)CO)C(=O)c2cc(NC(=O)Nc3ccc(C(F)(F)F)cc3)ccc2O1	3.1	117.4*	-49.8	86.6	63.3	29.6	25.6*
COc1ccc(-c2ccc([C@H]3[C@H]4CN(S(=O)(=O)c5cccs5)CCCCN4[C@H]3CO)cc2)cc1	14.4	113.5*	-17.9	107.6*	94.2	-8.5	7.9
COc1ccc(NC(=O)Nc2ccc3c(c2)C(=O)N([C@H](C)CO)C[C@@H](C)[C@H](CN(C)S(=O)(=O)c2ccc(Cl)cc2)OCCCC[C@@H](C)O3)cc1	5.3	115.2*	-76.7	104.5*	101.1*	-5.4	17.9
CCCC#Cc1ccc2c(c1)O[C@@H](CN(C)S(=O)(=O)c1cccc(F)c1)[C@H](C)CN([C@@H](C)CO)S2(=O)=O	17.4	124.3*	-32.2	105.6*	107.5*	33.2	67.3*
CO[C@@H](CN(C)S(=O)(=O)c1ccc(Cl)cc1)[C@@H](C)CN([C@@H](C)CO)S(=O)(=O)c1cccc(Cl)c1	.	85.3	3.4	.	.	.	.
CC(C)NC(=O)Nc1ccc2c(c1)C(=O)N([C@@H](C)CO)C[C@@H](C)[C@H](CN(C)CC1CCCCC1)O2	-1.8	-38.9	7.7	.	.	.	.
O=C(C[C@@H]1CC[C@@H]2[C@H](COC[C@@H](O)CN2CC2CCCC2)O1)NCc1ccc(Cl)cc1	0.5	.	-27.8	.	.	.	.
O=C(C[C@@H]1CC[C@@H](NS(=O)(=O)c2ccc(F)cc2)[C@H](CO)O1)N1CCc2ccccc2C1	0.3	104.1*	14.2	0.0	9.4	-14.8	7.5
COc1ccc(NC(=O)Nc2ccc3c(c2)C(=O)N([C@H](C)CO)C[C@H](C)[C@@H](CN(C)S(=O)(=O)c2ccc(C)cc2)OCCCC[C@H](C)O3)cc1	.	60.9	-53.6	.	.	.	.
SMILES	C diff growth	T cruzi growth-1	Pf Dd2 growth	T cruzi growth-2	T cruzi growth-3	NIH3T3 tox	NIH3T3 tox 2
C[C@@H]1CCCCO[C@@H](CN(C)S(=O)(=O)c2ccc(Cl)cc2)[C@@H](C)CN([C@H](C)CO)C(=O)c2cc(NS(=O)(=O)c3ccc(Cl)cc3)ccc2O1	9.0	73.5	-23.8	.	.	.	.
O=C(N[C@H]1CC[C@H](CCNS(=O)(=O)c2ccc(F)cc2)O[C@H]1CO)C1CCOCC1	.	39.8	2.4	.	.	.	.
C[C@H](CO)N1C[C@H](C)[C@@H](CN(C)S(=O)(=O)c2cn(C)cn2)OCc2ccccc2-c2c(n(C)c3ccccc23)C1=O	3.3	106.5*	-19.8	97.1*	3.7	27.3	99.2*
C[C@H]1CN([C@@H](C)CO)C(=O)c2c(c3ccccc3n2C)-c2ccccc2CO[C@@H]1CN(C)S(=O)(=O)c1cn(C)cn1	2.3	64.6	-20.7	.	.	.	.
COc1ccc(S(=O)(=O)Nc2ccc3c(c2)C(=O)N([C@@H](C)CO)C[C@@H](C)[C@@H](CN(C)S(=O)(=O)c2ccc(F)cc2)OCCCC[C@H](C)O3)cc1	11.3	44.5	-62.6	.	.	.	.
O=C(CC1CC1)Nc1ccc2c(c1)[C@H]1C[C@H](CC(=O)N3CCCCC3)O[C@H](CO)[C@H]1O2	-0.3	8.4	15.0	.	.	.	.
Cc1ccc(S(=O)(=O)Nc2ccc3c(c2)C(=O)N([C@H](C)CO)C[C@H](C)[C@H](CN(C)CC2CC2)OCCCC[C@H](C)O3)cc1	1.4	?	-27.6	?	47.6	-15.1	13.4
C[C@@H]1CCCCO[C@@H](CN(C)Cc2ccc3c(c2)OCO3)[C@@H](C)CN([C@H](C)CO)C(=O)c2cc(NC(=O)Nc3ccccc3)ccc2O1	24.8	?	17.8	111.6*	78.5	19.8	17.7
C[C@H]1CN([C@@H](C)CO)S(=O)(=O)c2ccc(C3=CCCCC3)cc2O[C@@H]1CN(C)S(=O)(=O)c1ccc(F)cc1	4.3	116.7*	-60.2	92.4	107.8*	?	54.6*
C[C@@H]1CN([C@H](C)CO)C(=O)c2cc(NS(=O)(=O)c3ccc(Cl)cc3)ccc2O[C@@H]1CN(C)Cc1ccc(C(F)(F)F)cc1	19.1	128.3*	11.2	?	3.1	94.1*	102.9*
